Reference: article PMC7862700, “An all-to-all approach to the identification of sequence-specific readers for epigenetic DNA modifications on cytosine”

What was measured:
Assay in all cases: DAPPL (digital affinity profiling via proximity ligation, sequencing); 10 mM Tris-HCl pH 7.5, 50 mM NaCl, 1 mM DTT, 4% glycerol, room temperature, 30 min; GST-TFs on glutathione beads, 16-mer random dsDNA library, 0.1% formaldehyde crosslink after washing; high values mean tight binding
FEV = target: T1, FEV (Homo sapiens, UniProt Q99581 1-238); conditions: protein: recombinant; tags: N-terminal GST; dsDNA, one strand shown
T1 sequence: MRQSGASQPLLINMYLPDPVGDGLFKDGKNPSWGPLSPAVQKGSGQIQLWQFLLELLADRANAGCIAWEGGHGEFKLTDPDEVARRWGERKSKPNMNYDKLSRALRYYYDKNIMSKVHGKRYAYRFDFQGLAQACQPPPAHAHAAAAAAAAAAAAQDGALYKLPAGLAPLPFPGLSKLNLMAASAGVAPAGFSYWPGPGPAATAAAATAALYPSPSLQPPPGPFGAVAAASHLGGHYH
How it was run: (§1)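 After expression in yeast as GST fusions, human transcription factors were bound to glutathione beads, DNA-barcoded and mixed with a tag-only sample. The pools were incubated with 200 nmole of a 16-mer random double-stranded DNA library in Tris/NaCl/DTT/glycerol buffer (30 min, room temperature), washed and crosslinked with 0.1% formaldehyde. Proximity ligation with BsaI/T4 ligase ran for 1 h at 37 °C, before PCR amplification and sequencing on an Illumina NextSeq500. Binding signal is a hexamer's read frequency for a factor divided by its frequency for the tag-only sample.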

ETV5 = ETV5 (Homo sapiens, UniProt P41161 1-510); conditions: protein: recombinant; tags: N-terminal GST; dsDNA, one strand shown
ETV5, sequence (P41161 whole entry): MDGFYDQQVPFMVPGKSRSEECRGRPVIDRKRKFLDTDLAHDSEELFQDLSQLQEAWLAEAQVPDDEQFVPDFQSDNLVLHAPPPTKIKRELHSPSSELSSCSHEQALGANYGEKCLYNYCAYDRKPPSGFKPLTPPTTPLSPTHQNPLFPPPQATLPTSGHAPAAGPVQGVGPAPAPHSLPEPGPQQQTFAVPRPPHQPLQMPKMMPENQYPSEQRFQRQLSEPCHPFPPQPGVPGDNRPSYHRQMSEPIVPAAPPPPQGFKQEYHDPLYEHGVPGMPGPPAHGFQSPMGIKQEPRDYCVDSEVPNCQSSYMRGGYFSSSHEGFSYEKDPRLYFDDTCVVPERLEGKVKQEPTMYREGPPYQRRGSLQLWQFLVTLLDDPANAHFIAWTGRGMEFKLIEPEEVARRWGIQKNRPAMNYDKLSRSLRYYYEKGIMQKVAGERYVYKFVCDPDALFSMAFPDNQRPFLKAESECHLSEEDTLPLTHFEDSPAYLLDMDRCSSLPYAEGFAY
How it was run: as §1

HSF1 = HSF1 (Homo sapiens, UniProt Q00613 1-529); conditions: protein: recombinant; tags: N-terminal GST; chain copies: 3; dsDNA, one strand shown
HSF1, sequence (Q00613 whole entry): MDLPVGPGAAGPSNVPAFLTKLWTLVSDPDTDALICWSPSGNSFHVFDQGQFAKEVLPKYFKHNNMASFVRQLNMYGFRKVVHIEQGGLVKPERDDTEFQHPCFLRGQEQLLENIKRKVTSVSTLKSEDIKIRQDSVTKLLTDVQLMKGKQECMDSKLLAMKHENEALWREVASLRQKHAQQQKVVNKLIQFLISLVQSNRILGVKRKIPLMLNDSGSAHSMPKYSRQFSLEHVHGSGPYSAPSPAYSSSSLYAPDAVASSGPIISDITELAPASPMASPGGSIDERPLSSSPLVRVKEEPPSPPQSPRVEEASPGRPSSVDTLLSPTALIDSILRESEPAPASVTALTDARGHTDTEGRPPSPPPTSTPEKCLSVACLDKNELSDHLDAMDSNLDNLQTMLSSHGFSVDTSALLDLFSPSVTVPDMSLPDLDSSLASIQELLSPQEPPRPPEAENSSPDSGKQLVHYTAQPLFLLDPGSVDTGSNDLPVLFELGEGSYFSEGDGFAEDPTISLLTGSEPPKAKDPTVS
How it was run: as §1

SPIC = target: T2, SPIC (Homo sapiens, UniProt Q8N5J4 1-248); conditions: protein: recombinant; tags: N-terminal GST; dsDNA, one strand shown
T2 sequence: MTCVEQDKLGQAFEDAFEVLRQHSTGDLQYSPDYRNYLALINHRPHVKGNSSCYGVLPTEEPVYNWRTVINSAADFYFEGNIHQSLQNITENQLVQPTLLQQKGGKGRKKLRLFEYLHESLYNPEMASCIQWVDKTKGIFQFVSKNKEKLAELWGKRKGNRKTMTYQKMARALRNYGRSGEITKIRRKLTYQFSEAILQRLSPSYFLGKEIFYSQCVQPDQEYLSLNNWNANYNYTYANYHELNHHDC
How it was run: as §1

ELF4 = ELF4 (Homo sapiens, UniProt Q99607 1-663); conditions: protein: recombinant; tags: N-terminal GST; dsDNA, one strand shown
ELF4, sequence (Q99607 whole entry): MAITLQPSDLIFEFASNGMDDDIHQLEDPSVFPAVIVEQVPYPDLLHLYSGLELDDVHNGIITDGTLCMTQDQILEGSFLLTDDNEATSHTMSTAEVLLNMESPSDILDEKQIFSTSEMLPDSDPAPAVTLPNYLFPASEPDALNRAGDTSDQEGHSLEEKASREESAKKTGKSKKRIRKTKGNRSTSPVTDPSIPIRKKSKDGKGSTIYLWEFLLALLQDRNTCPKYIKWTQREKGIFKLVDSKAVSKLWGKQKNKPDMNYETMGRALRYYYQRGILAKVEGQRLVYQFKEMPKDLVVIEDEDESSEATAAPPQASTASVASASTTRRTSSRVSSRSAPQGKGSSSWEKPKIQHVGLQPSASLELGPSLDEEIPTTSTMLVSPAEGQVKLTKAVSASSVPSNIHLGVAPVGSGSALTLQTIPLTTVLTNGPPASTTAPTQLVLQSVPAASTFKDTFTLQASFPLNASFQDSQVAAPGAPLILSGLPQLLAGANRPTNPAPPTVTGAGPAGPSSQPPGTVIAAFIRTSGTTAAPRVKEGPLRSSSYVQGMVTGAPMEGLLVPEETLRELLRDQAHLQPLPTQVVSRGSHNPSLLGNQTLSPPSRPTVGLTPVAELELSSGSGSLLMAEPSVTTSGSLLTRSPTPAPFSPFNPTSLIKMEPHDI
How it was run: as §1

ELK4 = target: T3, ELK4 (Homo sapiens, UniProt P28324-2 1-405); conditions: protein: recombinant; tags: N-terminal GST; dsDNA, one strand shown
T3 sequence: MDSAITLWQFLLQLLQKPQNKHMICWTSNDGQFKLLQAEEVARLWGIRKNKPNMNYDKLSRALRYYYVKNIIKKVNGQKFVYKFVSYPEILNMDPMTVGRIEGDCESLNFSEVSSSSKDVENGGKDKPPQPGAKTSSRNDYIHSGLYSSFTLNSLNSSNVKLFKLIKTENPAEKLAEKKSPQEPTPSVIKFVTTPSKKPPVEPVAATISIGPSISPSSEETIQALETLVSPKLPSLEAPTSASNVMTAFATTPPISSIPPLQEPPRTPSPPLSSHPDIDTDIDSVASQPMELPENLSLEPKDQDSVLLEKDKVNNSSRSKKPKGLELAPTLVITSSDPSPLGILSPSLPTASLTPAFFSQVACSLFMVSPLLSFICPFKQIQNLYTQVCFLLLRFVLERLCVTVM
How it was run: as §1

ETV2 = target: T4, ETV2 (Homo sapiens, UniProt O00321 1-342); conditions: protein: recombinant; tags: N-terminal GST; dsDNA, one strand shown
T4 sequence: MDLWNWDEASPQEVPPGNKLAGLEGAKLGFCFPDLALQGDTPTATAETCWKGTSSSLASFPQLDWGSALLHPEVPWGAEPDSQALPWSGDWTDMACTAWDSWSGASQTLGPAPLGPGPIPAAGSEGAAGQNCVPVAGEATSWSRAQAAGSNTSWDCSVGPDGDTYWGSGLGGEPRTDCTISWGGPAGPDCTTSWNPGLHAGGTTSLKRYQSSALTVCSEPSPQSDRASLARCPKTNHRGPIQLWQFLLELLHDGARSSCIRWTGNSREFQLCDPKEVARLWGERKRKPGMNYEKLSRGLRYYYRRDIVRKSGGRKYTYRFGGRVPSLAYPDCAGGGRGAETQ
How it was run: as §1

ELF3 = target: T5, ELF3 (Homo sapiens, UniProt P78545 1-371); conditions: protein: recombinant; tags: N-terminal GST; dsDNA, one strand shown
T5 sequence: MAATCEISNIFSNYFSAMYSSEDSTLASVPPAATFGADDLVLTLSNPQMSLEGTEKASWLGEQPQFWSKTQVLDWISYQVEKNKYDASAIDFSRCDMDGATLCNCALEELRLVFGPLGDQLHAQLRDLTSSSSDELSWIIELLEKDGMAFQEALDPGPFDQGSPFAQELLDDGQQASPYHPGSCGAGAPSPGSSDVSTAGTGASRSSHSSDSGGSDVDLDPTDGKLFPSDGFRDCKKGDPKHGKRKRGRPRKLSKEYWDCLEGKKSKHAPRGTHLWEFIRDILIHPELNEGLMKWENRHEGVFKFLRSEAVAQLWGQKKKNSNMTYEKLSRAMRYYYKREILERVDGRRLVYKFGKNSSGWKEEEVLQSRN
How it was run: as §1

CRX = CRX (Homo sapiens, UniProt O43186 1-299); conditions: protein: recombinant; tags: N-terminal GST; dsDNA, one strand shown
CRX, sequence (O43186 whole entry): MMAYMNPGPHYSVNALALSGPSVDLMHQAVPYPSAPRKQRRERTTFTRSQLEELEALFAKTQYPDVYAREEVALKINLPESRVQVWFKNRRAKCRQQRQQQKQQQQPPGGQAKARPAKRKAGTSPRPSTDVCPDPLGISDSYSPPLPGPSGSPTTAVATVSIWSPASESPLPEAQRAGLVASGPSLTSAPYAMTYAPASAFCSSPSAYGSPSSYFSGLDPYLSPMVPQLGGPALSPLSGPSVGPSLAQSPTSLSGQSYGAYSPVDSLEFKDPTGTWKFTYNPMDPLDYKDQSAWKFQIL
How it was run: as §1

ETV1 = ETV1 (Homo sapiens, UniProt P50549 1-477); conditions: protein: recombinant; tags: N-terminal GST; dsDNA, one strand shown
ETV1, sequence (P50549 whole entry): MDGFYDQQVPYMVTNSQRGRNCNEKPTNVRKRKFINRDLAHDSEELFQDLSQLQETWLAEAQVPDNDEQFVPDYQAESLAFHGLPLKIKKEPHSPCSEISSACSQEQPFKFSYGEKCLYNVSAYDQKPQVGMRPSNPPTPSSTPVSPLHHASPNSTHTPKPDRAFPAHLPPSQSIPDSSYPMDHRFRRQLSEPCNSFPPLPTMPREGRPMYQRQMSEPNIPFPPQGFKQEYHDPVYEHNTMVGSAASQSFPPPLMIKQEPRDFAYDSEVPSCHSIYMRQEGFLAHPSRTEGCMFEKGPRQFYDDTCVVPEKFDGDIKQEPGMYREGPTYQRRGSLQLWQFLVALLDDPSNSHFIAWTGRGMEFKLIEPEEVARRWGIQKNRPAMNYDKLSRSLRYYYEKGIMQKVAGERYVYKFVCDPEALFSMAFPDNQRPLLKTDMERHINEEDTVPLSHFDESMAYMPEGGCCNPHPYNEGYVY
How it was run: as §1

ERF = target: T6, ERF (Homo sapiens, UniProt P50548 1-548); conditions: protein: recombinant; tags: N-terminal GST; dsDNA, one strand shown
T6 sequence: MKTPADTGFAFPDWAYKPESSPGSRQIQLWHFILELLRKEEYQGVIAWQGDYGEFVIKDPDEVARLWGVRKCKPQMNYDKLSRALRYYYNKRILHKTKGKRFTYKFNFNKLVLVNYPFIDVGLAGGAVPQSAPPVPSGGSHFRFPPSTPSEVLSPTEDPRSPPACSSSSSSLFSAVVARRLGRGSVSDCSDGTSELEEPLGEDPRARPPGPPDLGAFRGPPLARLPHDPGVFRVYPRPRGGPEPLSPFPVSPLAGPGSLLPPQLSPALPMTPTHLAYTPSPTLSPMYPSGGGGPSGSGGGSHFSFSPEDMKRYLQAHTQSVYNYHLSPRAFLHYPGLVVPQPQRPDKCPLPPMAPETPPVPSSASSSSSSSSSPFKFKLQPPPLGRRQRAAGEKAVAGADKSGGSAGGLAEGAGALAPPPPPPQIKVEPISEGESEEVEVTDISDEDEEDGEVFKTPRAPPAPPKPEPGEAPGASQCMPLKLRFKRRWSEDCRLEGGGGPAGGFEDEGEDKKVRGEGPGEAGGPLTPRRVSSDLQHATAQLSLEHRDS
How it was run: as §1

ETV3L = target: T7, ETV3L (Homo sapiens, UniProt Q6ZN32 1-361); conditions: protein: recombinant; tags: N-terminal GST; dsDNA, one strand shown
T7 sequence: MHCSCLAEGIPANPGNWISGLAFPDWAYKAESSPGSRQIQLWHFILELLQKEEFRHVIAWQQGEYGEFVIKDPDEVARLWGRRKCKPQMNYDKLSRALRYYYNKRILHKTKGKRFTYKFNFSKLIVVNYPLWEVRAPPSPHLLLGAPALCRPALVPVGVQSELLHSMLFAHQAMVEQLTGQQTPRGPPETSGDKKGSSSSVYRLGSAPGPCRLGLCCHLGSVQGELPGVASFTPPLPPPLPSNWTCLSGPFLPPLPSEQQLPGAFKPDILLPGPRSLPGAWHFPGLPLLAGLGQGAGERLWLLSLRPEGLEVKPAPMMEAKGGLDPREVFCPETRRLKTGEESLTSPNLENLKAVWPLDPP
How it was run: as §1

ETS2 = target: T8, ETS2 (Homo sapiens, UniProt P15036 1-469); conditions: protein: recombinant; tags: N-terminal GST; dsDNA, one strand shown
T8 sequence: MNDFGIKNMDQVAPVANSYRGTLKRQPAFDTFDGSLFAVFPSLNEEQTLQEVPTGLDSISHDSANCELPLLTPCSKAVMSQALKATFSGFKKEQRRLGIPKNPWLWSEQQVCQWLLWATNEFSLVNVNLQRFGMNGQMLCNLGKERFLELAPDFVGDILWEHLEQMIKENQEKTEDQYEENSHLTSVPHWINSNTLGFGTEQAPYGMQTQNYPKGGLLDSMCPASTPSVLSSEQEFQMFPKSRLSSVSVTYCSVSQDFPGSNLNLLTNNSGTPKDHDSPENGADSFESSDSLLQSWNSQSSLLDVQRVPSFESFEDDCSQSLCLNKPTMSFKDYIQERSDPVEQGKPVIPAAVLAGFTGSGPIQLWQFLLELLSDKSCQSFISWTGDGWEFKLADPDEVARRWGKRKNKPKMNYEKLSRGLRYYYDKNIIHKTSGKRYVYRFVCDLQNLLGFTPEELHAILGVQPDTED
How it was run: as §1

SPDEF = target: T9, SPDEF (Homo sapiens, UniProt O95238 1-335); conditions: protein: recombinant; tags: N-terminal GST; dsDNA, one strand shown
T9 sequence: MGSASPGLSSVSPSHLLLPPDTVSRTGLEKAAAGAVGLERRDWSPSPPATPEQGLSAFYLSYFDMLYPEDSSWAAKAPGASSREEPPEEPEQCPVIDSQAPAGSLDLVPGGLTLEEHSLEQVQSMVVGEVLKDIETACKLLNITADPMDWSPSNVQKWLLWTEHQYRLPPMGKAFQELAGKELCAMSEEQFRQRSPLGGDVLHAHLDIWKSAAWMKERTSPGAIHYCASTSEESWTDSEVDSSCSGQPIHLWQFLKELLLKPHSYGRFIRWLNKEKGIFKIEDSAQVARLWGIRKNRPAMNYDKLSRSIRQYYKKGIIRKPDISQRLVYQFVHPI
How it was run: as §1

ETV7 = target: T10, ETV7 (Homo sapiens, UniProt Q9Y603 1-341); conditions: protein: recombinant; tags: N-terminal GST; dsDNA, one strand shown
T10 sequence: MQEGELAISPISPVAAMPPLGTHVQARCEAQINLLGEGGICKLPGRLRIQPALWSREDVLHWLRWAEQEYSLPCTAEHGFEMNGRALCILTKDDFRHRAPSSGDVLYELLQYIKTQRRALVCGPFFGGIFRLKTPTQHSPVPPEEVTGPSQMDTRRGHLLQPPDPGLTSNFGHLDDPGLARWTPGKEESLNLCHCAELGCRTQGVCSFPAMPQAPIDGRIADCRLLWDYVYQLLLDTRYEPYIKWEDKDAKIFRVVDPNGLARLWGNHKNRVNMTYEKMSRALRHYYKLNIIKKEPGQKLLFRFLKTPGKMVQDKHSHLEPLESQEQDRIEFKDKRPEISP
How it was run: as §1

ELF5 = target: T11, ELF5 (Homo sapiens, UniProt Q9UKW6-2 1-255); conditions: protein: recombinant; tags: N-terminal GST; dsDNA, one strand shown
T11 sequence: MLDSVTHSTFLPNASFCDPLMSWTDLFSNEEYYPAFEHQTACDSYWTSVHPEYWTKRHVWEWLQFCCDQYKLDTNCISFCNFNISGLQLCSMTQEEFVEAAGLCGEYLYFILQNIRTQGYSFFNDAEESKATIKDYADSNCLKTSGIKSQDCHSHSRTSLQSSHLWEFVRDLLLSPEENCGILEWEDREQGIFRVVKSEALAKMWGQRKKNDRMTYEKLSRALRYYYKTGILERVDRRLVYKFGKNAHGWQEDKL
How it was run: as §1

ETV3 = target: T12, ETV3 (Homo sapiens, UniProt P41162-2 1-143); conditions: protein: recombinant; tags: N-terminal GST; dsDNA, one strand shown
T12 sequence: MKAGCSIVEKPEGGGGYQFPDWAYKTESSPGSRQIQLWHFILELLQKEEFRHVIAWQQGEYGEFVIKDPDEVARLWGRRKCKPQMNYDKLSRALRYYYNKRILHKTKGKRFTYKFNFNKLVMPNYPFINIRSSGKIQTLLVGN
How it was run: as §1

ETV6 = ETV6 (Homo sapiens, UniProt P41212 1-452); conditions: protein: recombinant; tags: N-terminal GST; dsDNA, one strand shown
ETV6, sequence (P41212 whole entry): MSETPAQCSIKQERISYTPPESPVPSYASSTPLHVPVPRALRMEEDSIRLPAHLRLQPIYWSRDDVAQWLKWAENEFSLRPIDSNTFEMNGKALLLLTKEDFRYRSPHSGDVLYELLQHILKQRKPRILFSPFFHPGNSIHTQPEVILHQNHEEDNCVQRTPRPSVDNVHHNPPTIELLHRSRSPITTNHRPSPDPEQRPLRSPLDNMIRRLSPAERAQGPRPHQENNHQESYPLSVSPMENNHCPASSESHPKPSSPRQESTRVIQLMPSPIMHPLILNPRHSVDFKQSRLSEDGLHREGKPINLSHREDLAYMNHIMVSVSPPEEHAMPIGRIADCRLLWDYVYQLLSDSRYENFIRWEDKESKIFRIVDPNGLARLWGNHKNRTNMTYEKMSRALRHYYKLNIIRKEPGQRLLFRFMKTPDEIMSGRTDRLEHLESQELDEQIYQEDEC
How it was run: as §1

## GCGCTT
FEV
  binding signal: 1.37 fold enrichment (6-mer frequency, TF over GST control)
ETV5
  binding signal: 1.29 fold enrichment (6-mer frequency, TF over GST control)
HSF1
  binding signal: 1.16 fold enrichment (6-mer frequency, TF over GST control)
SPIC
  binding signal: 1.26 fold enrichment (6-mer frequency, TF over GST control)
ELF4
  binding signal: 1.24 fold enrichment (6-mer frequency, TF over GST control)
ELK4
  binding signal: 1.36 fold enrichment (6-mer frequency, TF over GST control)
ETV2
  binding signal: 1.12 fold enrichment (6-mer frequency, TF over GST control)
ELF3
  binding signal: 1.04 fold enrichment (6-mer frequency, TF over GST control)
CRX
  binding signal: 1.39 fold enrichment (6-mer frequency, TF over GST control)
ETV1
  binding signal: 1.3 fold enrichment (6-mer frequency, TF over GST control)
ERF
  binding signal: 1.42 fold enrichment (6-mer frequency, TF over GST control)
ETV3L
  binding signal: 1.3 fold enrichment (6-mer frequency, TF over GST control)
ETS2
  binding signal: 1.37 fold enrichment (6-mer frequency, TF over GST control)
SPDEF
  binding signal: 1.2 fold enrichment (6-mer frequency, TF over GST control)
ETV7
  binding signal: 1.34 fold enrichment (6-mer frequency, TF over GST control)
ELF5
  binding signal: 1.31 fold enrichment (6-mer frequency, TF over GST control)
ETV3
  binding signal: 1.42 fold enrichment (6-mer frequency, TF over GST control)
ETV6
  binding signal: 1.33 fold enrichment (6-mer frequency, TF over GST control)
